EPAC1 antagonist: qHTS for Antagonist of cAMP-regulated guanine nucleotide exchange factor 3 (EPAC1): primary screen | EPAC1 GEF assay, Rap1b-BODIPY-GDP exchange fluorescence | 360,000 tested, 0.14% active | AID 720709, 2013 | Potency, µM (titrated, usually from 115 µM), hits mostly inhibitors; note: nearly all actives have a fitted effect of over 50% in size
EPAC2 antag: qHTS for Antagonist of cAMP-regulated guanine nucleotide exchange factor 2 (EPAC2): primary screen | 360,000 tested, 0.18% active | AID 720708, 2013 | Potency, µM (highest dose often 114 µM), most hits filed as inhibitors | EPAC2 GEF exchange of Rap1B-BODIPY-GDP, fluorescence; note: nearly all actives have a fitted effect of over 45% in size
EPAC2 ag: qHTS for Agonist of cAMP-regulated guanine nucleotide exchange factor 4 (EPAC2): primary screen; Rap guanine nucleotide exchange factor 4 (Homo sapiens), Q8WZA2; EPAC2 activation, biochemical qHTS; response scale: 100% = 6.5 mM cAMP response; Potency, µM (top dose mostly 154 µM), actives largely listed as activators; 360,000 tested, 0.079% active; AID 720711, 2013; note: nearly all actives have a fitted effect of over 50% in size
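Compounds were titrated in qHTS against a Rap1B-BODIPY-GDP (250 nM) complex with EPAC2 (100 nM) and GDP (50 uM). BODIPY-GDP release tracked at 480/540 nm over 30 min at room temperature, normalized to 6.5 mM cAMP.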
ALOX12 inh: Primary qHTS assay for inhibitors of human arachidonate 12S-lipoxygenase (ALOX12): Round 2; 580,000 tested, 1.1% active; Potency, µM (doses to about 108 µM), most hits filed as inhibitors; AID 1671190, 2021; purified 12hLO, xylenol orange hydroperoxide absorbance; Polyunsaturated fatty acid lipoxygenase ALOX12 (Homo sapiens), P18054
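Purified human 12hLO at 150 nM in 25 mM Hepes, 0.01% Triton X-100, pH 7.0, preincubated 15 min at room temperature with compound. Reaction started with 40 uM arachidonic acid, 30 min at room temperature. Hydroperoxide measured by Fe-xylenol orange, 573/405 nm absorbance ratio.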
EPAC1 agonist: qHTS for Agonist of cAMP-regulated guanine nucleotide exchange factor 3 (EPAC1): primary screen; 360,000 tested, 0.073% active; Rap guanine nucleotide exchange factor 3 (Homo sapiens), O95398; EPAC1 agonist qHTS, biochemical assay; response scale: 100% = response to 6.5 mM cAMP; AID 720707, 2013; Potency, µM (doses to about 154 µM), hits mostly activators; note: nearly all actives have a fitted effect of over 60% in size
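Read-out is the fluorescence drop as BODIPY-GDP leaves Rap1B (480 nm excitation, 540 nm emission), recorded every 5 minutes over 30 minutes. Reactions held 100 nM EPAC1, 250 nM Rap1B–BODIPY-GDP and 50 uM GDP, with 6.5 mM cAMP setting full activation.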
USP1-UAF1 inh: Inhibitors of USP1/UAF1: Primary Screen | Ubiquitin carboxyl-terminal hydrolase 1 (Homo sapiens), O94782 | recombinant USP1/UAF1, Ub-Rhodamine cleavage fluorescence | Potency, µM (titrated, usually from 57.1 µM), actives largely listed as inhibitors | 390,000 tested, 0.23% active | AID 743255, 2014; note: nearly all actives have a fitted effect of over 60% in size
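USP1/UAF1 complex at 1 nM was preincubated with compound for 15 min at room temperature, then Ub-Rho substrate (150nM final) was added. Fluorescence (480/540 nm) was read kinetically, 6 reads every 60 seconds.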
Numbers stand for hits. A selection: hits, their analogues and other compounds. The true share with any hit is near 1.3%. Calls come from the whole dose curve; as a rule, active = well fitted curve in the direction sought with a large enough effect; inconclusive = small, poorly fitted or top-dose-only effect, or another doubt; inactive = no such curve, though single readings can be large; an effect the other way counts as inactive or inconclusive.

Results for CN(C)c1ccc(C(=O)OCC(=O)Nc2ccc(S(N)(=O)=O)cc2)cc1 ?
EPAC1 antagonist: 50µM; EPAC2 antag: 50µM; EPAC2 ag: inactive; ALOX12 inh: inactive; EPAC1 agonist: inconclusive; USP1-UAF1 inh: inconclusive

What do the screens show for `O=c1[nH]c(N2CCOCC2)cc2ccccc12`?
EPAC1 antagonist: inactive; EPAC2 antag: inactive; EPAC2 ag: inactive; ALOX12 inh: inactive; EPAC1 agonist: inactive; USP1-UAF1 inh: 10µM

Results for CC(C(=O)Nc1ccc(F)cc1Cl)N1CCN(c2ccc(O)cc2)CC1 (centres undefined) ?
ALOX12 inh: 40µM

What do the screens show for `Cc1ccccc1CC(=O)N1CCC2(CC1)NC(=O)N(c1ccccc1)N2`?
ALOX12 inh: 1.26µM

How did O=C(c1ccc(C(F)(F)F)cc1)N1CCc2nc(-c3ccccc3)nc(-c3ccc(Cl)cc3)c2C1 do in these assays?
ALOX12 inh: inactive

Results for COc1cc(C(=O)Nc2cc(Cl)ccc2O)ccc1OC(C)=O ?
ALOX12 inh: inactive

What do the screens show for `CCc1nc2c(OCc3cccc(Cl)c3)cccn2c1N(C)C(C)=O`?
EPAC1 antagonist: inactive; EPAC2 antag: inactive; EPAC2 ag: 20µM; ALOX12 inh: inactive; EPAC1 agonist: inactive

Results for CC(=O)N1N=C(c2ccccc2Cl)CC1c1ccc2nccnc2c1 (centres undefined) ?
ALOX12 inh: inactive

Results for CCN1/C(=C/C=C/C=C/C=C/c2sc3ccccc3[n+]2CC)Sc2ccccc21 ?
EPAC1 antagonist: inactive; EPAC2 antag: inactive; EPAC2 ag: inactive; ALOX12 inh: 40µM; EPAC1 agonist: inactive; USP1-UAF1 inh: inconclusive

How did COc1ccc(N2CCN(C(=O)c3ccc4c(c3)NC(=O)C(CSCc3ccccc3F)N4)CC2)cc1 (centres undefined) do in these assays?
EPAC1 antagonist: inactive; EPAC2 antag: inactive; EPAC2 ag: inactive; ALOX12 inh: 4.47µM; EPAC1 agonist: inactive; USP1-UAF1 inh: inconclusive

Results for O=C1CCCCCCCCCCCCCCCO1 ?
ALOX12 inh: inactive

How did COCCN1C(=O)CO[C@H]2CN(c3ncccn3)C[C@H]21 do in these assays?
ALOX12 inh: 50µM

How did CCc1nc2c(OCc3ccccc3C)cccn2c1N(C)C(=O)C1CC1 do in these assays?
EPAC1 antagonist: inactive; EPAC2 antag: inactive; EPAC2 ag: inactive; ALOX12 inh: inactive; EPAC1 agonist: inactive

What do the screens show for `S=C1NC(c2cccs2)=CC(c2ccc(Br)cc2)N1` (centres undefined)?
EPAC1 antagonist: inactive; EPAC2 antag: inactive; EPAC2 ag: inactive; ALOX12 inh: 40µM; EPAC1 agonist: inactive; USP1-UAF1 inh: inactive

Results for O=c1c2ccc(F)cc2sn1-c1ccccc1 ?
EPAC1 antagonist: inactive; EPAC2 antag: inactive; EPAC2 ag: inactive; ALOX12 inh: 0.35µM; EPAC1 agonist: inactive; USP1-UAF1 inh: inconclusive

How did N#C/C(=C\C=C\c1ccco1)C(=O)NC1CCCCCC1 do in these assays?
ALOX12 inh: 13µM

How did CCC1=C[C@@H]2CN(C1)Cc1c([nH]c3ccccc13)[C@@](C(=O)OC)(c1cc3c(cc1OC)N(C)[C@@H]1[C@@](O)(C(=O)OC)[C@H](OC(C)=O)[C@]4(CC)C=CCN5CC[C@]31[C@@H]54)C2 do in these assays?
ALOX12 inh: 4.3µM

What do the screens show for `CN(C)CCOCC1(C)COc2ccc(C(=O)Nc3cccc(Cl)c3)cc2N1` (centres undefined)?
ALOX12 inh: inactive

How did CN(C)c1ccc(C(=O)N/N=C/c2ccc(Br)s2)cc1 do in these assays?
ALOX12 inh: 20µM
